Assay results: article PMC7862700, “An all-to-all approach to the identification of sequence-specific readers for epigenetic DNA modifications on cytosine”

Tests used:
Assay in all cases: DAPPL (digital affinity profiling via proximity ligation, sequencing); 10 mM Tris-HCl pH 7.5, 50 mM NaCl, 1 mM DTT, 4% glycerol, room temperature, 30 min; GST-TFs on glutathione beads, 16-mer random dsDNA library, 0.1% formaldehyde crosslink after washing; high values mean tight binding
Details in all cases: protein: recombinant; tags: N-terminal GST; dsDNA, one strand shown
FLI1 = target: T1, FLI1 (Homo sapiens, UniProt Q01543 1-452)
T1 sequence: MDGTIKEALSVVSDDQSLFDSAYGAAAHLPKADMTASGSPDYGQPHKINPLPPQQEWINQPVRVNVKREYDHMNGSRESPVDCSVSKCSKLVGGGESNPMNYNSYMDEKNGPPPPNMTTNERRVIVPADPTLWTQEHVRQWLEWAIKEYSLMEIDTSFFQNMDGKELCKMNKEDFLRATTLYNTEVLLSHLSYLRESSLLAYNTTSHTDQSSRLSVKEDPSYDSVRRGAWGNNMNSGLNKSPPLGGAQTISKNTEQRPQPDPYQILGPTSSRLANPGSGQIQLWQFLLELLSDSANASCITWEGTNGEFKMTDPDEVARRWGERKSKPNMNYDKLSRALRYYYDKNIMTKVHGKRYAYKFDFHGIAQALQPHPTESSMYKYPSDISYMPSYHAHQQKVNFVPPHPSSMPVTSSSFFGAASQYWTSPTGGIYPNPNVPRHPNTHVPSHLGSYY
How it was run: (§1)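 The binding signal reported is, for every hexamer, its read frequency for a factor over its read frequency for the tag-only sample. Reads came from pools of yeast-expressed, GST-fused human transcription factors on glutathione beads, barcoded with DNA and mixed with that sample, which were incubated with 200 nmole of a random double-stranded 16-mer DNA library in Tris/NaCl/DTT/glycerol buffer at room temperature for 30 min. After washing, the pools were crosslinked with 0.1% formaldehyde, proximity-ligated with BsaI/T4 ligase for 1 h at 37 °C, PCR-amplified and sequenced on an Illumina NextSeq500.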

ELK1 = target: T2, ELK1 (Homo sapiens, UniProt P19419 1-428)
T2 sequence: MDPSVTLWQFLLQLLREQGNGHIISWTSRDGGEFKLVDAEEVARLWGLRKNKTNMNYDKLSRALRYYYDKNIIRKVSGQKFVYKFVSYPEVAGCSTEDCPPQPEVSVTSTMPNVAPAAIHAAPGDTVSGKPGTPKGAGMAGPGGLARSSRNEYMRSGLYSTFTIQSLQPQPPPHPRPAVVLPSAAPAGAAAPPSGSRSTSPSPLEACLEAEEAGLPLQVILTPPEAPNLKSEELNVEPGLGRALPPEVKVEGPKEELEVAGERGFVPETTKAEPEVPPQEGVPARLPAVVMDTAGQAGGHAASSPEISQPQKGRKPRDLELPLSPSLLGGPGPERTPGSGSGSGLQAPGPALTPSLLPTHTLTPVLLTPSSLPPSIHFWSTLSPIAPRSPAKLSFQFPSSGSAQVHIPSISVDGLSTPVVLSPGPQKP
How it was run: as §1

GABPA = target: T3, GABPA (Homo sapiens, UniProt Q06546 1-454)
T3 sequence: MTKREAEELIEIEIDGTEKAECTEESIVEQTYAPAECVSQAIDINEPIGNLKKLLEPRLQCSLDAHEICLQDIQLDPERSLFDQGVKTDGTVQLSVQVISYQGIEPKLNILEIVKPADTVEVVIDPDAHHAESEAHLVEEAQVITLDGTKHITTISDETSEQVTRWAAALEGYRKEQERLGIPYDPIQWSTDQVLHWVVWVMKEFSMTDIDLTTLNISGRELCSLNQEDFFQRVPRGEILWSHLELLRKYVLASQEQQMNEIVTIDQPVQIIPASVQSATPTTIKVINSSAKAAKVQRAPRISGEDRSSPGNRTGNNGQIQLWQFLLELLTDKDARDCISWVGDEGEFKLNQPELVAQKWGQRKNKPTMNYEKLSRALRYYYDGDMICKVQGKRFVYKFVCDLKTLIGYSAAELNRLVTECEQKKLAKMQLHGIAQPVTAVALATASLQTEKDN
How it was run: as §1

ERG = target: T4, ERG (Homo sapiens, UniProt P11308 1-479)
T4 sequence: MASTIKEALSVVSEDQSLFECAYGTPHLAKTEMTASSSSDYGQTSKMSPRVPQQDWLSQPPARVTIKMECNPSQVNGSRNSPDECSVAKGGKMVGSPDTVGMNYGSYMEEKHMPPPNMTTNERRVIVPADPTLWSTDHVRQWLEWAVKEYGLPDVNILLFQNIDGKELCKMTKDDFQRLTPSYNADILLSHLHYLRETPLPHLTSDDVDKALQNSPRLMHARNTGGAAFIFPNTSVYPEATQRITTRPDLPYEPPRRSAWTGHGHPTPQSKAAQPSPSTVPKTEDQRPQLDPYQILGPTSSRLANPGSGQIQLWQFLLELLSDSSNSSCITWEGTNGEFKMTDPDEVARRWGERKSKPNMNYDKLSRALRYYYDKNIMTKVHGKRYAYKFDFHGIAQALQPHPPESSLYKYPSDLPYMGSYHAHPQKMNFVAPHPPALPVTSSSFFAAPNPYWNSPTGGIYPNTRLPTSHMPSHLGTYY
How it was run: as §1

ELF1 = ELF1 (Homo sapiens, UniProt P32519 1-619)
How it was run: as §1

EHF = target: T5, EHF (Homo sapiens, UniProt Q9NZC4 1-300)
T5 sequence: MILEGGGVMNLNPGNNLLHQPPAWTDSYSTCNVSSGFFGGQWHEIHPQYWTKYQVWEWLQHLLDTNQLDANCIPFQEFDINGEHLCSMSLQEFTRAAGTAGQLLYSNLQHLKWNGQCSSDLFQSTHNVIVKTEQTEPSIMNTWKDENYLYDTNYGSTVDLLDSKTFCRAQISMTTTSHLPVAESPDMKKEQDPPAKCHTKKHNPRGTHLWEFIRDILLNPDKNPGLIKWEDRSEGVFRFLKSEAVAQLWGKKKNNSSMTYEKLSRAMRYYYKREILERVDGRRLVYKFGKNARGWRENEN
How it was run: as §1

SPI1 = SPI1 (Homo sapiens, UniProt P17947 1-270)
How it was run: as §1

SPIB = SPIB (Homo sapiens, UniProt Q01892 1-262)
How it was run: as §1

ELK3 = target: T6, ELK3 (Homo sapiens, UniProt P41970 1-407)
T6 sequence: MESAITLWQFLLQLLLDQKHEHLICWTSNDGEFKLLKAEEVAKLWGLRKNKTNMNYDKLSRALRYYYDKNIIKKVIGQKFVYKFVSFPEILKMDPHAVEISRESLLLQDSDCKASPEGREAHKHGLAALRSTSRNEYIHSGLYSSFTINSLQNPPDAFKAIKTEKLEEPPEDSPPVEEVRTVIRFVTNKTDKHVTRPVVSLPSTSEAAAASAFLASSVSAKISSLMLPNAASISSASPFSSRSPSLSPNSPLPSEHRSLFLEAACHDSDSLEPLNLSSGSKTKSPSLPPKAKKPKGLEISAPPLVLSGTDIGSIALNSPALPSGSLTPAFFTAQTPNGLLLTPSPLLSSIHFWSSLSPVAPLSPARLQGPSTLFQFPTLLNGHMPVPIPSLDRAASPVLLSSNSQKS
How it was run: as §1

Sequence of SPIB (Q01892 whole entry): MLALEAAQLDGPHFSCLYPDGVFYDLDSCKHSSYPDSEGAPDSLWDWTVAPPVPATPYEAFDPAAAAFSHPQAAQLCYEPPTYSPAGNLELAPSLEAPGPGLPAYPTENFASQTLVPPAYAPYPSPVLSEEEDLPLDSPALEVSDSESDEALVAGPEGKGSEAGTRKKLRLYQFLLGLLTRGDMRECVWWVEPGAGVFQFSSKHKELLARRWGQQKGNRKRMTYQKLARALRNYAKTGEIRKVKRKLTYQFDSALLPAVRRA
Sequence of ELF1 (P32519 whole entry): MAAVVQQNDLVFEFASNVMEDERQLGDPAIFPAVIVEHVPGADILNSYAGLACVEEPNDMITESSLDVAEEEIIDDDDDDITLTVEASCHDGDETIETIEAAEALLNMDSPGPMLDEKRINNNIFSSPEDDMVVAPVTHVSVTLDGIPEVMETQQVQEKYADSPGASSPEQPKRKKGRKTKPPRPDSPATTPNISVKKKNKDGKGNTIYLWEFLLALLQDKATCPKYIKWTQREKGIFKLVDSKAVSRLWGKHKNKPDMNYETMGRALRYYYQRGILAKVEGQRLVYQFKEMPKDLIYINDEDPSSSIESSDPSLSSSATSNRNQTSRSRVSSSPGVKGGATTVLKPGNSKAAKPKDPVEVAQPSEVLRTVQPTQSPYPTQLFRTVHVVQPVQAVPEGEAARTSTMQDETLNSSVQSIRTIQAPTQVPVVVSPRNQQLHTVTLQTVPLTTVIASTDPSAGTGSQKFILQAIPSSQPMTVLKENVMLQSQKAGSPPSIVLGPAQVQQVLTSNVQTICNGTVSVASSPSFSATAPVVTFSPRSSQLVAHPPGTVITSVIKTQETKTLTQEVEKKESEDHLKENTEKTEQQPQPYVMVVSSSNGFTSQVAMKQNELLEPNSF

| Sequence | binding signal (FLI1) | binding signal (ELK1) | binding signal (GABPA) | binding signal (ERG) | binding signal (ELF1) | binding signal (EHF) | binding signal (SPI1) | binding signal (SPIB) | binding signal (ELK3) |
| --- | --- | --- | --- | --- | --- | --- | --- | --- | --- |
| AACCCG | 1.36 fold enrichment (6-mer frequency, TF over GST control) | 1.44 fold enrichment (6-mer frequency, TF over GST control) | 1.31 fold enrichment (6-mer frequency, TF over GST control) | 1.46 fold enrichment (6-mer frequency, TF over GST control) | 1.5 fold enrichment (6-mer frequency, TF over GST control) | 1.54 fold enrichment (6-mer frequency, TF over GST control) | 1.36 fold enrichment (6-mer frequency, TF over GST control) | 1.46 fold enrichment (6-mer frequency, TF over GST control) | 1.49 fold enrichment (6-mer frequency, TF over GST control) |
| CAAAAC | 1.19 fold enrichment (6-mer frequency, TF over GST control) | 1.27 fold enrichment (6-mer frequency, TF over GST control) | 1.3 fold enrichment (6-mer frequency, TF over GST control) | 1.23 fold enrichment (6-mer frequency, TF over GST control) | 1.28 fold enrichment (6-mer frequency, TF over GST control) | 1.26 fold enrichment (6-mer frequency, TF over GST control) | 1.38 fold enrichment (6-mer frequency, TF over GST control) | 1.23 fold enrichment (6-mer frequency, TF over GST control) | 1.21 fold enrichment (6-mer frequency, TF over GST control) |
| CCTTCC | 2.45 fold enrichment (6-mer frequency, TF over GST control) | 2.68 fold enrichment (6-mer frequency, TF over GST control) | 2.22 fold enrichment (6-mer frequency, TF over GST control) | 3.03 fold enrichment (6-mer frequency, TF over GST control) | 2.39 fold enrichment (6-mer frequency, TF over GST control) | 2.75 fold enrichment (6-mer frequency, TF over GST control) | 2.48 fold enrichment (6-mer frequency, TF over GST control) | 2.75 fold enrichment (6-mer frequency, TF over GST control) | 2.47 fold enrichment (6-mer frequency, TF over GST control) |
| GATTAC | 1.16 fold enrichment (6-mer frequency, TF over GST control) | 1.1 fold enrichment (6-mer frequency, TF over GST control) | 1.13 fold enrichment (6-mer frequency, TF over GST control) | 1.12 fold enrichment (6-mer frequency, TF over GST control) | 1.07 fold enrichment (6-mer frequency, TF over GST control) | 1.12 fold enrichment (6-mer frequency, TF over GST control) | 1.09 fold enrichment (6-mer frequency, TF over GST control) | 1.15 fold enrichment (6-mer frequency, TF over GST control) | 1.18 fold enrichment (6-mer frequency, TF over GST control) |
| AAATTT | 1.31 fold enrichment (6-mer frequency, TF over GST control) | 1.31 fold enrichment (6-mer frequency, TF over GST control) | 1.26 fold enrichment (6-mer frequency, TF over GST control) | 1.3 fold enrichment (6-mer frequency, TF over GST control) | 1.25 fold enrichment (6-mer frequency, TF over GST control) | 1.33 fold enrichment (6-mer frequency, TF over GST control) | 1.22 fold enrichment (6-mer frequency, TF over GST control) | 1.45 fold enrichment (6-mer frequency, TF over GST control) | 1.28 fold enrichment (6-mer frequency, TF over GST control) |
| TTATCT | 1.37 fold enrichment (6-mer frequency, TF over GST control) | 1.2 fold enrichment (6-mer frequency, TF over GST control) | 1.41 fold enrichment (6-mer frequency, TF over GST control) | 1.15 fold enrichment (6-mer frequency, TF over GST control) | 1.31 fold enrichment (6-mer frequency, TF over GST control) | 1.3 fold enrichment (6-mer frequency, TF over GST control) | 1.31 fold enrichment (6-mer frequency, TF over GST control) | 1.34 fold enrichment (6-mer frequency, TF over GST control) | 1.36 fold enrichment (6-mer frequency, TF over GST control) |
| ATCGCC | 1.28 fold enrichment (6-mer frequency, TF over GST control) | 1.36 fold enrichment (6-mer frequency, TF over GST control) | 1.27 fold enrichment (6-mer frequency, TF over GST control) | 1.29 fold enrichment (6-mer frequency, TF over GST control) | 1.23 fold enrichment (6-mer frequency, TF over GST control) | 1.37 fold enrichment (6-mer frequency, TF over GST control) | 1.22 fold enrichment (6-mer frequency, TF over GST control) | 1.29 fold enrichment (6-mer frequency, TF over GST control) | 1.27 fold enrichment (6-mer frequency, TF over GST control) |
